Tau FP inhib: blocks human tau fibril formation measured by polarization. P10636. K18 P301L tau heparin fibrillization, Alexa594 FP, 6 h. Potency, µM (doses to about 57.7 µM), usual class: inhibitors. 0.39% of 280,000 active. AID 1468; note: nearly all actives have a fitted effect of over 55% in size
Target sequence (P10636 561-689 P618L limits assumed): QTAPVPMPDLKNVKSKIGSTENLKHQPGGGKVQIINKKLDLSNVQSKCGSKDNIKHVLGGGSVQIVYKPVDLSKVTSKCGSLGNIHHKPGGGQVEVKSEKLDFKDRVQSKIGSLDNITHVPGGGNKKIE
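Human K18 P301L fragment (15 uM unlabeled plus 0.24 uM Alexa 594-labeled) in 100 mM sodium acetate pH 7 with compound, aggregation induced by 20 uM heparin for 6 hr at 37 C. ThT (30 uM) added for 1 hr, then Alexa 594 FP read.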
TR SRC2 fluor cs: Texas Red fluorescence interference in TRb-SRC2 counter-screen; TRb/SRC2 Texas Red total fluorescence interference; Potency, µM (titrated, usually from 106 µM); 0.29% of 280,000 active; AID 1479; active = well fitted curve in either direction with a large enough effect; inconclusive = small, poorly fitted or top-dose-only effect
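Flags fluorescent or light-absorbing compounds by total fluorescence, S + 2P, at 555 nm excitation and 632 nm emission. Mixture: 20 nM Texas Red SRC2 peptide, 0.6 uM human TRb LBD, 1 uM T3, 5% DMSO; compound exposure 5 h at ambient temperature.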
TRb SRC2 PPI: inhibitors of human thyroid hormone receptor beta-SRC2 interaction; P10828; TRbeta-SRC2 peptide binding, fluorescence polarization; receptor liganded with 1 µM T3; AID 1469; 0.065% of 280,000 active; Potency, µM (titrated, usually from 106 µM), hits mostly inhibitors; note: nearly all actives have a fitted effect of over 50% in size
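Assay buffer: 20 mM Tris-HCl, 100 mM NaCl, 10% glycerol, 1 mM EDTA, 0.01% NP-40, 1 mM DTT, 1 uM T3, 5% DMSO; TRb LBD 0.6 uM, Texas Red SRC2 20 nM; FP after 5 hr.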
Tau fluor counter: counter-screen for tau fibril formation inhibitors; Potency, µM (series often up to 57.7 µM); tau K18 P301L Alexa594 fluorescence, heparin fibrillization; 0.93% of 280,000 active; note: nearly all actives have a fitted effect of over 55% in size
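Human tau K18 P301L (15 uM unlabeled, 0.24 uM Alexa 594-labeled) in 100 mM sodium acetate pH 7 with 20 uM heparin, 6 hr at 37 C. ThT 30 uM added, 1 hr ambient; Alexa 594 FP and total fluorescence read at 555/632 nm.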
Tau ThT inhib: blocks human tau fibril formation measured by thioflavin T; P10636; recombinant tau K18 P301L, heparin-induced fibrillization, ThT fluorescence; Potency, µM (titrated, usually from 57.4 µM), hits mostly inhibitors; 2.1% of 270,000 active; AID 1460; note: nearly all actives have a fitted effect of over 55% in size
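Using a mix of unlabeled (15 uM) and Alexa 594-labeled (0.24 uM) tau K18 P301L, heparin-triggered fibrillization over 6 hr at 37 C was scored by ThT fluorescence.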
RGS12 GoLoco inh: RGS12 GoLoco-Gai1 interaction inhibition. P63096. Gai1:RGS12 GoLoco peptide FP, rhodamine, 10 min. Potency, µM (highest dose often 61.6 µM), actives largely listed as inhibitors. 0.44% of 230,000 active. AID 880; active = well fitted inhibition curve with a large enough effect, not every such curve was filed as active; inactive = no such curve, though single readings can be large or run the other way; note: nearly all actives have a fitted effect of over 30% in size
Target sequence (P63096 whole entry, looked up): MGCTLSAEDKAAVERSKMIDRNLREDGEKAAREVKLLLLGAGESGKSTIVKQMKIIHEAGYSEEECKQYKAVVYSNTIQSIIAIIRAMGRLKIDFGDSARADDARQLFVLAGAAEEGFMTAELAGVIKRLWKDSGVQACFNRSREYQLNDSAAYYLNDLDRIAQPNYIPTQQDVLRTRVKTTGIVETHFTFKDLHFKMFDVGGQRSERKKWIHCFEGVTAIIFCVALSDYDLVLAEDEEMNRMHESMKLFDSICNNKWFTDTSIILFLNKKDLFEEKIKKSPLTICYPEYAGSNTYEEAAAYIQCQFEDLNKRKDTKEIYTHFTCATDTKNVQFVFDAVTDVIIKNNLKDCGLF
Numbers stand for hits; i = inactive; ? = inconclusive; nt = no result shown; [ ] = remark or other dose. Compounds with a hit are over-represented: about 3.2% of the library has one in this group of screens. Unless noted, calls come from the whole dose curve; as a rule, active = well fitted curve in the direction sought with a large enough effect; inconclusive = small, poorly fitted or top-dose-only effect, or another doubt; inactive = no such curve, though single readings can be large; an effect the other way counts as inactive or inconclusive.

SMILES	Tau FP inhib	TR SRC2 fluor cs	TRb SRC2 PPI	Tau fluor counter	Tau ThT inhib	RGS12 GoLoco inh
O=c1[nH]c2cc([N+](=O)[O-])cc([N+](=O)[O-])c2[nH]c1=O	nt	i	i	nt	nt	nt
CC(=O)Oc1cc2c3c(c1)/C(=C1/SC(=S)NC1=O)C(=O)N3C(C)(C)C=C2C	?	i	i	7.1µM[quencher]	7.1µM	i
CC(C)(C)c1cc(NCc2ccccn2)n2ncc(-c3ccccc3)c2n1	i	i	i	10µM[quencher]	?	i
COc1ccc(NC(=O)C(=O)NCC(c2cccnc2)N2CCc3ccccc3C2)cc1 (configuration not stated)	?	i	i	?	14µM	nt
CN1CCc2nc3sc(C(=O)NCc4ccccc4)c(N)c3cc2C1	i	i	i	?	14µM	i
CC(=O)Nc1cc([N+](=O)[O-])ccc1N1CCOCC1	i	i	i	i	i	i
CCN(CC)CCNC(=O)c1[nH]c2ccc(OCc3ccccc3)cc2c1C	i	i	i	20µM[quencher]	i	i
Cc1ccccc1-c1cc(-n2ccnc2)ncn1	i	i	i	i	?	i
N#CCSc1nc(Nc2ccc3c(c2)OCO3)c2ccccc2n1	i	i	i	?	i	i
CCCc1cc(=O)n2[nH]c(C)c(-c3ccccc3)c2n1	i	i	i	i	i	nt
Cc1ccc(S(=O)(=O)/N=C2\C(=O)c3ccccc3C([O-])=C2n2cc[n+](CCC(C)C)c2)cc1	i	i	i	i	?	i
O=C1Nc2ccccc2/C1=C/C(=O)c1cccs1	i	i	i	i	17.8µM	i
Cc1[nH][nH]c(=O)c1C(c1c(C)[nH][nH]c1=O)c1cn(C)c2ccccc12	i	i	i	i	i	i
CCCOC(=O)c1cccc(NC(=O)c2c(-c3ccccc3Cl)noc2C)c1	?	i	i	i	i	nt
CCC(CC)C(=O)Nc1nnc(SCc2cc(=O)c3ccccc3[nH]2)s1	i	i	i	i	i	nt
O=[N+]([O-])c1cc(S(=O)(=O)N2CCCC2)ccc1NN=C1CCCCC1	i	i	i	i	i	i
O=C(COc1ccccc1)Nc1nnc(S(=O)(=O)Nc2ccccc2)s1	i	0.0501µM[quencher]	i	?	?	nt
CCc1cc2c3c(c1)C1(C(=O)N3C(C)(C)C=C2C)C(C#N)=C(N)Oc2[nH]c(=O)[nH]c(=O)c21 (configuration not stated)	?	i	i	?	14µM	i
CC(=O)N1CCN(c2ccc(Nc3nc(C)nc4c3oc3ccccc34)cc2)CC1	i	i	i	?	8.9µM	i
CCCCCCCCN=C(N)c1ccc(C(=O)OCC2CCCCC2)cc1	nt	i	i	nt	nt	nt
CCn1cnc2cc(NCc3ccc(C)cc3)ccc21	i	i	i	i	?	i
Cc1cc(C)cc(Nc2cc(=O)n(C3CCCCC3)c(=O)[nH]2)c1	i	i	i	i	i	i
O=C(Oc1ccccc1)N1CCC2(CC1)CCN(c1cccc(-c3ccccc3)c1)CC2	nt	nt	nt	nt	nt	i
CC(C)c1ccc(NC(=S)NCc2ccc3c(c2)OCO3)cc1	i	i	i	?	i	i
Clc1ccc(-c2nc3cnccn3c2Nc2ccc3c(c2)OCO3)cc1	?	i	i	14.1µM[quencher]	?	i
SMILES	Tau FP inhib	TR SRC2 fluor cs	TRb SRC2 PPI	Tau fluor counter	Tau ThT inhib	RGS12 GoLoco inh
CN1CC(=O)N(CC(=O)N2CCC(Cc3ccccc3)CC2)C1=O	i	i	i	i	i	i
C(=C\c1ccccc1)/C=N/Nc1nc2ccccc2[nH]1	i	i	i	?	7.9µM	nt
O=C(Nc1ccccc1F)c1ccc2c(Cl)c3c(nc2c1)CCC3	i	i	i	i	i	nt
CCc1nn(CC(=O)Nc2c(C)cc(C)cc2C)c(=O)c2cc3sccc3n12	i	0.28µM[quencher]	i	i	i	nt
COc1ccc(NC(=O)CC2C(=O)N(c3cccc(OC)c3)C(=O)N2Cc2ccc3c(c2)OCO3)cc1 (configuration not stated)	i	i	i	i	i	nt
CCOC(=O)/C=C/C(=O)Nc1cccc([N+](=O)[O-])c1	i	i	i	i	i	i
CCOP(=O)(OCC)/C(=N/OC(=O)c1ccc(OC)cc1)C(N)=O	i	i	i	i	?	4.5µM
CCc1ccc(NC(=O)C(=O)NCC(c2cccnc2)N2CCc3ccccc3C2)cc1 (configuration not stated)	i	?	i	?	?	nt
COc1cccc(-c2nc(NC(C)C)c3ccccc3n2)c1O	i	i	i	16µM[quencher]	18µM	i
COc1ccc(-c2nc(N=Nc3ccc(O)cc3)n[nH]2)cc1	i	i	i	i	2.8µM	i
CC(C)[C@H](Nc1ccc(C(F)(F)F)cc1[N+](=O)[O-])C(=O)O	i	i	i	i	i	i
CCOc1ccc(CNC(=O)C2CCN(S(=O)(=O)c3cn(C)cn3)CC2)cc1OC	i	i	i	i	i	nt
NCC(=O)N[C@@H](CCCN=C(N)N)C(=O)NCC(=O)N[C@@H](CC(=O)O)C(=O)N[C@@H](CO)C(=O)N1CCC[C@H]1C(=O)O	nt	i	i	nt	nt	nt
CCOc1cc(C2NC(=O)c3c(sc4c3CCN(C)C4)N2)ccc1OC(=O)c1ccc(F)cc1 (configuration not stated)	i	i	i	i	?	nt
CNC(=S)N/N=C/c1ccc(-c2ccc(C(=O)O)cc2)o1	i	i	i	i	?	i
CCOc1cccc2sc(NN)nc12	?	i	i	14µM[quencher]	20µM	i
Cc1cn2c(=O)cc(COC(=O)c3cccc(NC(=O)c4ccccc4Cl)c3)nc2s1	?	i	i	i	i	nt
COC(=O)C1=C(C(=O)OC)C(c2cc(Br)ccc2O)c2sc(=O)[nH]c2S1 (configuration not stated)	i	i	i	?	28µM	i
COCC(=O)Nc1cc(Cl)ccc1C	i	i	i	i	i	i
